# According to the supplement of paper PMC10338343:
# ± gives the standard deviation.
# Test system: MILI (PIWIL2) piRISC loaded with L1MC piRNA (26 nt)
# Experiment: pre-steady-state target cleavage rate (min^-1); guide: L1MC piRNA 5'p-UAACUAAAUACUAUGCAAGCUGUAGG; MIWI and MILI are mouse PIWI proteins and EfPiwi is from a freshwater sponge; tags in brackets are library labels; higher = faster piRNA-guided slicing of the target
# Settings: auxiliary factor: 500 nM mouse GTSF1
# How it was run: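 Active affinity-purified piRISC carrying one synthetic guide (1 nM) was mixed with a transcribed, DNA-blocked target RNA library […] in HEPES–potassium acetate buffer at 33 °C for 0–8 or 0–960 min, with or without 500 nM GTSF1 partner protein. Uncleaved targets were then sequenced and normalised to depth and to weakly complementary targets. Three trials were pooled, and k3 was capped at 0.0001 min^-1. A burst-and-steady-state fit was applied to obtain the pre-steady-state cleavage rate.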
# 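Further: 1 nM active piRISC with 0.1 nM target library at 33 °C single turnover.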
row,Sequence,pre-steady-state target cleavage rate
1,UCCUGGAUGUCGAACGUAUGUAUUUAUUUA,< 0.0001
2,UCCUGGAUGUCGUUGCAUAGUAUUUAGGUA,0.0112 ± 0.0062
3,UCCUCCUACAGCUUGCUAAGUAUUUUCAAA,0.0625 ± 0.017
4,UCCUGGAUGUCCUUGCAUAGUAUUAAGAUA,0.00928 ± 0.0043
5,UCCUCCUACAGCUUCGAUAGUAUUUAGAAA,0.0982 ± 0.019
6,UCCUGGAUGAGCUUGCAUAGUAUUUUGAUA,0.0343 ± 0.014
7,UCCUGGAUGAGCUUGCAUAGUAAUUACUUA,0.00616 ± 0.004
8,UCCUGGAUGUCCUUGCAUAGUUUUUAGUAA,0.013 ± 0.0043
9,UCCUGGAUGUCGUUGCAUAGUAUUAAGUAA,0.0273 ± 0.012
10,UCCUGGUACAGCUUGCAUAGUAUAAUCAAA,0.0264 ± 0.0091
11,UCCUGGAUGUCCUAGCAUUGUAUUUAGUUA,0.0111 ± 0.0048
12,UCCUGGAACAGCUUGCAUAGUAUUUAGUCUA,0.055 ± 0.015
13,UCCUCCUACAGCUUGGUAAGUAUUUAGAAA,0.0543 ± 0.013
14,UCCUCCUACAGCUUCGUUAGUAUUUAGUAA,0.186 ± 0.026
15,UCCUGGAUGUCGAUGCAUAGUAUAAAGUUA,0.0643 ± 0.016
16,UCCUGCUACAGCUUGCUAUGUAUUUAGAAA,0.0133 ± 0.0063
17,UCCUGGAUGUGCUUGCAUAGUAUUUUCAAA,0.00462 ± 0.0044
18,UCCUGGAUGUCGAACCAUAGUAUUUAGUUUA,0.00592 ± 0.0031

row,Sequence,pre-steady-state target cleavage rate
1,UCCUCCUACAGCUUGCAUACAUUUUAGUUA,0.00509 ± 0.0039
2,UCCUGGAUGUCCUUGCAAUGUAUUUAGUAA,0.0086 ± 0.0045
3,UCCUGGAUCAGCUUGCAUAGUAAAAAGUAA,0.108 ± 0.021
4,UCCUGGAUGAGCUUGCAUAGUAAAUAGUAA,0.0816 ± 0.026
5,UCCUGCUACAGCUUGCAUACUAUAUAGUUA,0.0515 ± 0.015
6,UCCUGGAUGAGCUUGCAUAGAAUUUUGUUA,0.0139 ± 0.0063
7,UCCUGGAUCAGCUUGCAUAGUAAAUAGAAA,0.0183 ± 0.0078
8,UCCUGGAACAGCUUGCAUAGAAUUUAGAAA,0.0206 ± 0.0083
9,UCCUGGAACAGCAAGCAUAGUAUUUAGUAA,0.271 ± 0.025
10,UCCUGGAUCACGAUGCAUAGUAUUUACAAA,0.0606 ± 0.015
11,UCCUCCUACAGCUUGCAAUGUAUUUAGUAA,0.0921 ± 0.012
12,UCCUGGAUCAGCUUGCAUAGUAUAAUGAAA,0.0691 ± 0.022
13,UCCUGGAUCAGCUUGCAUUCUAUUUAGUUA,0.0266 ± 0.0066
14,UCCUGGAUCAGCUUCCAUUGUAUUUAGUUA,0.0508 ± 0.0093
15,UCCUCCUACACGAUGCAUAGUAUUUAGAAA,0.102 ± 0.021
16,UCCUGGAUGUCCAUGCAUAGUAUUUAGUAA,0.0373 ± 0.011
17,UCCUGGAUCUGCUUGCAUAGUAUUUACAAA,0.104 ± 0.022
18,UCCUGGAUGUCGUUGCAUAGUAUUUAAUUA,0.0359 ± 0.013

# Same assay, conditions: auxiliary factor: none (no GTSF1)
row,Sequence,pre-steady-state target cleavage rate
1,UCCUGGAUGUCGAAGCAUACAUUUUAGUUA,< 0.0001
2,UCCUGGAUGUCGUUGCAAAGUUUUUAGUUA,0.00384 ± 0.0022
3,UCCUGGAUGUCGAACCAUACGUAUUUAGUUA,< 0.0001
4,UCCUGGAUGUCGAACGAAAGUAUUUAGUAA,< 0.0001
